Data on 40 compounds can be found in PubChem BioAssay (NCATS).

“And” between values parts separate entries of the source, which are not always exact repeats. Equal values may be shown once.

The assay is described as follows: qHTS profiling for inhibitors of Plasmodium falciparum (HB3) proliferation (AID 743324).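 Note: 100% = DMSO vehicle wells and 0% = artemisinin-treated control wells.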 Particulars: Plasmodium falciparum HB3 blood-stage proliferation; at 28.7 µM (top of the series). An excerpt: Plasmodium falciparum is a virulent malarial parasite that kills 1-2 million people worldwide each year. Transmitted by mosquitoes, the sporozoite form of the parasite enters the blood stream to infect hepatocytes, where they become merozoites that infect red blood cells (erythrocytes). Within erythrocytes, merozoites begin a […] cycle of growth and division, after which the parasite is released to infect new red blood cells. Gametocytes, which form within erythrocytes as well, circulate in the bloodstream and are ingested by the mosquito, thereby completing the life cycle. To profile malarial isolates for differential chemical responses and to identify inhibitors of malarial growth, an assay that measures P. falciparum growth and replication within erythrocytes was employed. This assay uses a DNA binding fluorescent dye (SYBR Green) to detect parasite DNA following cell lysis. Because mature erythrocytes lack DNA, only Plasmodium-derived DNA is detected.
For screening 3 ul culture medium was dispensed into 1536 well black clear bottom plates (Aurora Biotechnologies) using a Multidrop Combi (Thermo Fisher Scientific Inc.), 23 nL compounds in DMSO were added by a pin tool (Kalypsys), and 5 ul of erythrocytes infected with P. falciparum (0.3% parasitemia, 2.5% hematocrit final concentration) were added. The plates were incubated at 37 C in a humidified incubator in 5% CO2 for 72 h, and 2 ul lysis buffer (20 mM Tris HCl, 10 mM EDTA, 0.16% saponin, […]% triton X, 10X SYBR Green I supplied as 10,000X […] by Invitrogen) was added to each well. The plates were mixed for 25 sec with gentle shaking and incubated overnight at room temperature in the dark. The following morning, fluorescence intensity at 485(14) nm excitation and 535(25) nm emission wavelengths was measured on an EnVision (Perkin Elmer) plate reader. Plate reads were normalized relative to the control inhibitor (0.29 uM artemisinin) and vehicle (DMSO) wells present on each plate and then corrected by an algorithm using vehicle-only control plates at the beginning and end of the compound plate stack.
For orientation: In qHTS, concentration-response curves come from the screen itself.
Regarding `O=C(O)c1ccc2c(c1)nc(Nc1cccc(Cl)c1)c1ccncc12`, the remaining proliferation (% of control), lower = more inhibition was -0.0167%.
As for `O=C(C=Cc1c(C(=O)O)[nH]c2cc(Cl)cc(Cl)c12)Nc1ccccc1`, the remaining proliferation (% of control), lower = more inhibition is 99.1%.
On to `c1nc2nc(Nc3ccc(N4CCOCC4)cc3)nc(NC3CCCCC3)c2[nH]1`, for which the remaining proliferation (% of control), lower = more inhibition was -0.173%.
Next, `c1ccc2c(CCNc3ccc(Nc4ccncc4)cc3)c[nH]c2c1`: -0.777%; `Cn1cc(-c2[nH]c3cc(NC(=O)[C@H](N)C4CCCCC4)cc4c3c2C=NNC4=O)cn1`: -1.93%; `COc1cc2ncn(-c3cc(OCc4ccccc4C(F)(F)F)c(C(N)=O)s3)c2cc1OC`: 13%.
Then `COCCn1c2c([n+](Cc3cnccn3)c1C)C(=O)c1ccccc1C2=O`, with -1.98%; and `CN(c1ncccc1CNc1nc(Nc2ccc3c(c2)CC(=O)N3)ncc1C(F)(F)F)S(C)(=O)=O`, with 5.89%; and `CC(C)(C)c1cnc(CSc2cnc(NC(=O)C3CCNCC3)s2)o1`, with 7.19%.
Take `O=C(c1ccc(Nc2nccc(-c3cc4ccccc4s3)n2)cc1)N1CCC(N2CCCC2)CC1`: the remaining proliferation (% of control), lower = more inhibition is -1.21%.
Next, `Cc1cccc(C=NNc2cc(N3CCOCC3)nc(OCCc3ccccn3)n2)c1`: 1.85%; `O=C(O)[C@H](Cc1c[nH]c2ccccc12)N1C(=O)c2ccccc2C1=O`: 85.6%.
In the case of `O=C(O)c1ccc2cc(-c3ccc(O)c(C45CC6CC(CC(C6)C4)C5)c3)ccc2c1`, the remaining proliferation (% of control), lower = more inhibition was -1.12%.
Then `Cn1cncc1[C@@](N)(c1ccc(Cl)cc1)c1ccc2c(c1)c(-c1cccc(Cl)c1)cc(=O)n2C`, with 1.12%; and `COc1cc2c(Oc3ccc(NC(=O)C4(C(=O)Nc5ccc(F)cc5)CC4)cc3F)ccnc2cc1OCCCN1CCOCC1`, with -0.88%; and `Cc1cc(Nc2cc(NC(=O)c3c(Cl)cccc3Cl)ccn2)nc(N)n1`, with -0.262%.
Then `CC(NCc1ccc2c(c1)nc(NC(=O)c1ccc(-c3cn[nH]c3)s1)n2CC(C)(C)O)C(C)(C)C` (stereo not given), with -1%.
Next, `O=C(C=Cc1cccnc1)NCCCCC1CCN(C(=O)c2ccccc2)CC1`: 46.3%; `C[C@]1(CO)CN(c2cc(C(=O)Nc3ccc4c(c3)-c3c(c(C(N)=O)nn3-c3ccc(F)cc3)CC4)c(Cl)cn2)C[C@@]1(C)CO`: 6.49%; `CC1=C(CO)C(=O)O[C@@H]([C@@H](C)[C@H]2CC[C@H]3[C@@H]4C[C@H]5O[C@]56[C@@H](O)C=CC(=O)[C@]6(C)[C@@H]4CC[C@]23C)C1`: -0.146%.
`COc1cc(=C2C=c3ccccc3=N2)[nH]c1=Cc1[nH]c(C)cc1C`: the remaining proliferation (% of control), lower = more inhibition is 1.42%.
Then `CN1CCN(c2cc(C(=O)Nc3ccc4c(c3)-c3c(c(C(N)=O)nn3-c3ccc(F)cc3)CC4)c(Cl)cn2)CC1`, with -0.224%.
For `COc1ccc(OC)c(-c2nnc3ccc(-c4ccc(OC)c(O[C@@H]5CCOC5)c4)nn23)c1`, the remaining proliferation (% of control), lower = more inhibition came out at 0.357%.
Then `CN1CCN(c2ccc3nc(-c4c(N)c5c(F)cccc5[nH]c4=O)[nH]c3c2)CC1`, with -3.26%.
Then `O=C(NC1CCNCC1)c1[nH]ncc1NC(=O)c1c(Cl)cccc1Cl`, with 9.9% and 2.81%.
Regarding `Cc1cc(Nc2cc(N3CCN(C)CC3)nc(C=Cc3ccccc3)n2)n[nH]1`, the remaining proliferation (% of control), lower = more inhibition was 0.814%.
Then `CCN1CCN(CC(=O)Nc2ccc(-c3cccc4c(=O)cc(N5CCOCC5)oc34)c3sc4ccccc4c23)CC1`, with 0.111%; and `CCCCc1nc2cc(C=CC(=O)NO)ccc2n1CCN(CC)CC`, with -0.411%; and `C=CC(=O)Nc1cc2c(Nc3ccc(F)c(Cl)c3)ncnc2cc1C#CC(C)(C)N1CCN(C)CC1`, with -0.161%.
Take `COc1cc2c(Oc3ccc(-c4cnc(Nc5ccc(F)cc5)n(C)c4=O)cc3F)ccnc2cc1OCCCN1CCOCC1`: the remaining proliferation (% of control), lower = more inhibition is -1.33%.
Next, `COc1cccc2nc(-c3cccs3)nc(NN3C(=O)C=C(C)C3=O)c12`: 87.8%; `Cc1ccc(C(=O)Nc2cccc(C(F)(F)F)c2)cc1-c1ccc2nc(NCCN3CCOCC3)ncc2c1`: -1.12%; `CCC[C@H](NC(=O)C(C#N)=Cc1cccc(Br)n1)c1ccccc1`: 14.8%.
Consider `Cc1ccc(-c2ncn(-c3ccc(Nc4nccc(-c5cccc(N6CCOCC6)c5)n4)cc3)n2)cn1`, for which the remaining proliferation (% of control), lower = more inhibition amounted to 5.18%.
As to `COc1cc(C(C)C)c2c(c1)S(=O)(=O)N(COc1cc(=O)n3cccc(OCCN4CCCCC4)c3n1)C2=O`, the remaining proliferation (% of control), lower = more inhibition was 89.5%.
Next, `Clc1ccc2ncc(-c3cccc(NC4CNC4)n3)n2c1`: 6.95%; `CC(C)c1ccccc1Cc1cc(C(=O)Nc2ccc(S(=O)(=O)c3ccccc3C(C)(C)C)cc2)c(O)c(O)c1O`: -0.184%.
As to `CC(C)C[C@H](NC(=O)CNC(=O)c1cc(Cl)ccc1Cl)B(O)O`, the remaining proliferation (% of control), lower = more inhibition was -0.908%.
As to `Cc1cc(Nc2cc(N3CCN(C)CC3)nc(Sc3ccc(NC(=O)C4CC4)cc3)n2)n[nH]1`, the remaining proliferation (% of control), lower = more inhibition was found to be 9.14%.
Then `Cc1cnc(Nc2ccc(F)cc2Cl)nc1-c1c[nH]c(C(=O)N[C@H](CO)c2cccc(Cl)c2)c1`, with 6.37%.
